According to PubChem BioAssay:
Active and inactive are the calls of the source. Rule as the data show it, unless noted: active = inhibition above about 80%; inactive = the rest.

Key:
[1] = growth inhibition, single agent or in combination, cell-based, chromothripsis tumors, cisplatin or BGB combos (AID 1671449); details: LFS_MB_P medulloblastoma cells;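 also: cells exposed for 96 hours; 0% = vehicle DMSO and 100% = killing by high DMSO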
[2] = growth inhibition, single agent and combos, cell-based, chromothripsis tumors, cisplatin or BGB combos (AID 1671450); details: HDN33 neuroblastoma cells, stronger effect = higher value;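 also: cells exposed to compound for four days; 0% = vehicle DMSO and 100% = cell killing by high DMSO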
[3] = growth inhibition, single agents and combos, ICB984, cell-based, cisplatin or BGB combos, synergistic combos for chromothripsis tumors (AID 1671451; call rule not given here;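 also: cells exposed for 96 hours before readout; 0% = vehicle DMSO and 100% = killing by high DMSO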); details: ICB984 medulloblastoma cells, drug combinations, stronger effect = higher value
[4] = growth inhibition, single agents and combos, LFS_MB_1R, cell-based, cisplatin or BGB combos, synergistic combos for chromothripsis tumors (AID 1671452); details: LFS_MB_1R medulloblastoma cells, stronger effect = higher value;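 also: cells exposed for 96 hours before readout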
[5] = growth inhibition, single agents and combos, HTB85, cell-based, BGB or cisplatin IC20 combos, synergistic combos for chromothripsis tumors (AID 1671453); details: HTB85 osteosarcoma cells, drug combinations, stronger effect = higher value;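 also: cells exposed for 96 hours before readout; 0% = vehicle DMSO and 100% = high DMSO killing control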
[6] = growth inhibition, single agents and combos, CRL2098, cell-based, BGB or cisplatin IC20 combos, synergistic combos for chromothripsis tumors (AID 1671454); details: CRL2098 osteosarcoma cells, drug combinations, stronger effect = higher value;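 also: cells exposed for 96 h before readout; 0% = vehicle DMSO and 100% = killing by high DMSO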
[7] = growth inhibition, single agents and combos, HD-MB03, cell-based, BGB or cisplatin IC20 combos, synergistic combos for chromothripsis tumors (AID 1671455; in the data active = inhibition above about 83%;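 also: 0% = vehicle DMSO and 100% = high DMSO as cytotoxic control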); details: HD-MB03 medulloblastoma cells, stronger effect = higher value
[8] = growth inhibition, single agents and combos, UWB1.289, cell-based, BGB or cisplatin combos, synergistic combos for chromothripsis tumors (AID 1671456); details: UWB1.289 ovarian carcinoma cells, stronger effect = higher value;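 also: cells exposed to compound for four days; 0% = vehicle DMSO and 100% = killing by high DMSO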
[9] = growth inhibition, single agents and combos, LFS_MB_2R, cell-based, cisplatin combos, synergistic combos for chromothripsis tumors (AID 1671457); details: LFS_MB_2R medulloblastoma cells, stronger effect = higher value;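 also: cells exposed to compound for four days before readout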
[10] = growth inhibition, MDA-MB-436, cell-based, BGB or cisplatin combos, synergistic combos for chromothripsis tumors (AID 1671458; call rule not given here;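 also: cells exposed for 96 hours; 0% = vehicle DMSO and 100% = killing by high DMSO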); details: MDA-MB-436 breast carcinoma growth inhibition, drug combinations, stronger effect = higher value
[11] = UWB1.289_BRCA1 ovarian cancer growth, cell-based, BGB or cisplatin combinations (AID 1671459); details: UWB1.289 BRCA1 ovarian carcinoma, drug combinations, stronger effect = higher value
[12] = drug combination toxicity in non-malignant astrocytes – cell-based, BGB or cisplatin IC20 combos, cytotoxicity control for chromothriptic childhood tumor combination screen (AID 1671460); details: Human astrocytes, viability inhibition, drug combinations, at 0.5 µM, stronger effect = higher value;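 also: cells exposed to compounds for 96 hours before viability readout; 0% = vehicle and 100% = killing control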
[13] = BT084 cell growth, single and combined drugs, ICGC_MB145, cisplatin and BGB IC40 combos (AID 1671461); details: BT084 medulloblastoma cells, drug combinations, stronger effect = higher value;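 also: cells exposed to drugs for 96 hours; 0% = vehicle DMSO and 100% = high DMSO full killing control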
[14] = RCMB18 cell growth, single agent and combined, cisplatin and BGB IC40 combos (AID 1671462); details: RCMB18 medulloblastoma cells, stronger effect = higher value;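 also: cells exposed to compound for four days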
[15] = CRL1545 cell growth, single agent and combined, cisplatin and BGB IC20 combos (AID 1671464); details: CRL1545 osteosarcoma cells, stronger effect = higher value;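 also: cells exposed to compound for 96 hours before readout; 0% = vehicle DMSO and 100% = high DMSO killing control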
[16] = at 0.5 µM, stronger effect = higher value
[17] = measured here: combination with BGB IC20, at 0.005 µM
[18] = measured here: combination with BGB IC40, at 0.005 µM
[19] = measured here: combination with BGB IC40, at 0.05 µM
[20] = measured here: combination with cisplatin, at 0.5 µM, stronger effect = higher value
[21] = measured here: combination with cisplatin, at 5 µM, stronger effect = higher value
[22] = measured here: with BGB IC20 combination, at 0.5 µM
[23] = measured here: with cisplatin IC20 combination, at 0.5 µM
[24] = measured here: 5 uM single agent, at 5 µM
[25] = measured here: combination with cisplatin, at 0.5 µM
[26] = measured here: combination with cisplatin, at 5 µM
[27] = measured here: with BGB IC20, at 0.5 µM
[28] = measured here: with BGB IC20, at 5 µM
[29] = measured here: with cisplatin IC20, at 0.5 µM
[30] = measured here: with cisplatin IC20, at 5 µM
[31] = measured here: combination with BGB at IC20, at 0.5 µM
[32] = measured here: combination with cisplatin at IC20, at 0.5 µM
[33] = measured here: combo with BGB at IC20, at 0.5 µM
[34] = measured here: combo with cisplatin at IC20, at 0.5 µM
[35] = measured here: inhibition with BGB combination, at 0.05 µM
[36] = measured here: inhibition with cisplatin combination, at 0.05 µM
[37] = measured here: BGB combination, at 0.5 µM
[38] = measured here: BGB combination, at 5 µM
[39] = measured here: cisplatin combination, at 0.5 µM
[40] = measured here: cisplatin combination, at 5 µM
[41] = BGB combination, concentration series, at 5 µM
[42] = cisplatin combination, concentration series, at 5 µM
[43] = measured here: combo with BGB IC20
[44] = measured here: combo with cisplatin IC20
[45] = cisplatin combination, at 0.5 µM
[46] = measured here: BGB IC40 combination 0.05 uM, at 0.05 µM
[47] = measured here: BGB IC40 combination, at 0.05 µM

With `O=c1[nH]c(=S)[nH]c2nc(-c3ccccc3)c(-c3ccccc3)nc12` the inhibition [1, 16] was -4.47% (inactive), the inhibition [1, 17] was -16.2% and the inhibition [1, 18] was -17.7%. The inhibition [1, 19] was -55%, the inhibition [1, 20] was -17.6% and the inhibition [1, 21] was -30.5%. The inhibition ([2]; BGB combo, at 5 µM) was -12.8%, the inhibition ([2]; at 0.5 µM) was -3.23% (inactive) and the inhibition ([2]; cisplatin combo, at 5 µM) was -3.41%. The inhibition [2, 22] was -5.44%, the inhibition [2, 23] was 12.5% and the inhibition ([2]; single agent, at 5 µM) was 8.28%. The inhibition ([3]; BGB IC20 combo, at 0.005 µM) was -5.97%, the inhibition ([3]; BGB IC40 combo, at 0.005 µM) was -18.7% and the inhibition ([3]; BGB IC40 combo, at 0.05 µM) was -15.7%. For the same compound, the inhibition ([3]; at 0.5 µM) was -20.3% (inactive), the inhibition ([3]; cisplatin combo, at 0.05 µM) was -19.8% and the inhibition ([3]; cisplatin combo, at 0.5 µM) was -15.9%. For the same compound, the inhibition ([3]; cisplatin combo, at 5 µM) was -36.6%, the inhibition [3, 24] was 8.29% and the inhibition ([4]; at 0.5 µM) was -12.5% (inactive). For the same compound, the inhibition [4, 19] was -14.1%, the inhibition [4, 25] was -36.2% and the inhibition [4, 26] was -28.2%. For the same compound, the inhibition ([5]; at 0.5 µM) was -2.11% (inactive), the inhibition [5, 27] was -2.07% and the inhibition [5, 28] was -2.27%. The inhibition [5, 29] was -3.18%, the inhibition [5, 30] was -32% and the inhibition ([5]; single agent, at 5 µM) was 0.689%. The inhibition ([6]; at 0.5 µM) was -39.5% (inactive), the inhibition [6, 31] was -21.3% and the inhibition [6, 32] was -56.3%. The inhibition ([7]; at 0.5 µM) was 1.96% (inactive), the inhibition [7, 33] was -7.2% and the inhibition [7, 34] was 15.9%. For the same compound, the inhibition ([8]; at 0.5 µM) was 8.37% (inactive), the inhibition [8, 35] was 69.6% and the inhibition [8, 36] was 18.6%. For the same compound, the inhibition ([9]; at 0.5 µM) was -9.62% (inactive), the inhibition [9, 25] was -6.67% and the inhibition [9, 26] was 4.64%. For the same compound, the inhibition ([10]; at 0.5 µM) was -2.86% (inactive), the inhibition [10, 37] was -6.6% and the inhibition [10, 38] was -11.7%. It also gave an inhibition [10, 39] of 0.551%, an inhibition [10, 40] of -30.7% and an inhibition [11, 41] of 8.97%. The inhibition ([11]; at 0.5 µM) was 3.94% (inactive), the inhibition [11, 42] was -14.9% and the inhibition [12] was 4.94% (inactive). For the same compound, the inhibition [12, 43] was 4.6%, the inhibition [12, 44] was -1.31% and the inhibition ([13]; at 0.5 µM) was -2.6% (inactive). The inhibition [13, 45] was -10.5%, the inhibition ([13]; cisplatin combination, at 5 µM) was 0.186% and the inhibition [13, 46] was -24.1%. The inhibition ([13]; single agent, at 5 µM) was 0.55%, the inhibition ([14]; at 0.5 µM) was -2.13% (inactive) and the inhibition ([14]; cisplatin combo, at 5 µM) was -6.02%. The inhibition [14, 47] was -12.2%, the inhibition [14, 25] was 41.9% and the inhibition ([14]; single agent, at 5 µM) was -34.1%. For the same compound, the inhibition ([15]; at 0.5 µM) was -17.1% (inactive), the inhibition [15, 22] was -18.6% and the inhibition [15, 23] was -18.2%. The inhibition ([15]; single agent, at 0.05 µM) was -5.63% and the inhibition ([15]; single agent, at 5 µM) was -50.2%.
With `C=C1CCC(O)CC1=CC=C1CCCC2(C)C1CCC2C(C)C=CC(C)C(C)C` (stereo unspecified) the inhibition [1, 16] was -12.3% (inactive), the inhibition [1, 17] was -24.6% and the inhibition [1, 18] was -11.2%. For the same compound, the inhibition [1, 19] was -19.6%, the inhibition [1, 20] was -17.3% and the inhibition [1, 21] was -80.9%. For the same compound, the inhibition ([2]; BGB combo, at 5 µM) was -2.75%, the inhibition ([2]; at 0.5 µM) was 5.6% (inactive) and the inhibition ([2]; cisplatin combo, at 5 µM) was 6.61%. For the same compound, the inhibition [2, 22] was 7.28%, the inhibition [2, 23] was 3.61% and the inhibition ([2]; single agent, at 5 µM) was 5.11%. It also gave an inhibition ([3]; BGB IC20 combo, at 0.005 µM) of -16.8%, an inhibition ([3]; BGB IC40 combo, at 0.005 µM) of -28.1% and an inhibition ([3]; BGB IC40 combo, at 0.05 µM) of 22.2%. For the same compound, the inhibition ([3]; at 0.5 µM) was -8.49% (inactive), the inhibition ([3]; cisplatin combo, at 0.05 µM) was 22.2% and the inhibition ([3]; cisplatin combo, at 0.5 µM) was -55.6%. The inhibition ([3]; cisplatin combo, at 5 µM) was -22.2%, the inhibition [3, 24] was -22.8% and the inhibition ([4]; at 0.5 µM) was 14.3% (inactive). The inhibition [4, 19] was 15.9%, the inhibition [4, 25] was 28.4% and the inhibition [4, 26] was 4%. The inhibition ([5]; at 0.5 µM) was -12.4% (inactive), the inhibition [5, 27] was -26.3% and the inhibition [5, 28] was 9.36%. It also gave an inhibition [5, 29] of -19%, an inhibition [5, 30] of 1.54% and an inhibition ([5]; single agent, at 5 µM) of 12%. For the same compound, the inhibition ([6]; at 0.5 µM) was -3.6% (inactive), the inhibition [6, 31] was -1.76% and the inhibition [6, 32] was 19.2%. The inhibition ([7]; at 0.5 µM) was -7.66% (inactive), the inhibition [7, 33] was -6.27% and the inhibition [7, 34] was -11.7%. The inhibition ([8]; at 0.5 µM) was -2.68% (inactive), the inhibition [8, 35] was -16.7% and the inhibition [8, 36] was -7.51%. The inhibition ([9]; at 0.5 µM) was -22.6% (inactive), the inhibition [9, 25] was -24.1% and the inhibition [9, 26] was -14.6%. The inhibition ([10]; at 0.5 µM) was -12.5% (inactive), the inhibition [10, 37] was -17.5% and the inhibition [10, 38] was -14.8%. For the same compound, the inhibition [10, 39] was -15.7%, the inhibition [10, 40] was -13.9% and the inhibition [11, 41] was 18.4%. The inhibition ([11]; at 0.5 µM) was -4.82% (inactive), the inhibition [11, 42] was 27.5% and the inhibition [12] was 2.39% (inactive). The inhibition [12, 43] was 0.485%, the inhibition [12, 44] was -12% and the inhibition ([13]; at 0.5 µM) was -17.5% (inactive). For the same compound, the inhibition [13, 45] was -35.1%, the inhibition ([13]; cisplatin combination, at 5 µM) was -77.9% and the inhibition [13, 46] was 22.6%. The inhibition ([13]; single agent, at 5 µM) was -13.5%, the inhibition ([14]; at 0.5 µM) was -6.63% (inactive) and the inhibition ([14]; cisplatin combo, at 5 µM) was -19.4%. For the same compound, the inhibition [14, 47] was -24%, the inhibition [14, 25] was -21.7% and the inhibition ([14]; single agent, at 5 µM) was -13.3%. For the same compound, the inhibition ([15]; at 0.5 µM) was -21.7% (inactive), the inhibition [15, 22] was 16.4% and the inhibition [15, 23] was -40.8%. The inhibition ([15]; single agent, at 0.05 µM) was 37.2% and the inhibition ([15]; single agent, at 5 µM) was 10.9%.
